Experiment [1] is described as follows: qHTS assay to identify small molecule antagonists of the glucocorticoid receptor (GR) signaling pathway - cell viability counter screen (AID 720693). Also: nearly all actives have a fitted effect of over 55% in size.
Experiment [2] in a line: qHTS assay for identifying genotoxic compounds that show differential cytotoxicity against isogenic chicken DT40 cell lines with known DNA damage response pathways - wild type cell line (AID 743012). Also: nearly all actives have a fitted effect of over 60% in size. In outline: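 Using parental DT40 (300 cells/well), compounds delivered in DMSO incubate 40 h at 37 C/5% CO2. CellTiter-Glo reagent then stands 30 min at room temperature, and luminescence gives cell viability.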
Background: qHTS replaces the single test concentration by a dilution series.

A short description of experiment [3]: qHTS assay for identifying genotoxic compounds that show differential cytotoxicity against isogenic chicken DT40 cell lines with known DNA damage response pathways - Rev3 mutant cell line (AID 743014). Also: nearly all actives have a fitted effect of over 55% in size.
Experiment [4] can be described thus: qHTS assay for identifying genotoxic compounds that show differential cytotoxicity against isogenic chicken DT40 cell lines with known DNA damage response pathways - Rad54/Ku70 mutant cell line (AID 743015). Also: nearly all actives have a fitted effect of over 60% in size.
The nature of experiment [5]: qHTS assay to identify small molecule antagonists of the androgen receptor (AR) signaling pathway - cell viability counter screen (AID 743033; also: nearly all actives have a fitted effect of over 45% in size).
A short description of experiment [6]: qHTS assay to identify small molecule antagonists of the androgen receptor (AR) signaling pathway using the MDA cell line - cell viability counter screen (AID 743041; also: nearly all actives have a fitted effect of over 45% in size). The method, boiled down: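 Same-well cytotoxicity was assessed by CellTiter-Fluor in MDA-kb2 AR-luc cells after 16 h of compound treatment under R1881 agonism.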
The nature of experiment [7]: qHTS assay to identify small molecule antagonists of the thyroid receptor (TR) signaling pathway - cell viability counter screen (AID 743064). Also: nearly all actives have a fitted effect of over 50% in size. In outline:
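Counter screen for cytotoxicity: compound plus T3 (1 nM final) on GH3.TRE-Luc cells, 23.5 h at 37 °C, then fluorescence viability readout with CellTiter-Fluor.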

The nature of experiment [8]: qHTS assay to identify small molecule antagonists of the thyroid receptor (TR) signaling pathway (AID 743065). Also: series mostly up to about 70 µM; nearly all actives have a fitted effect of over 55% in size. In outline: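 GH3.TRE-Luc rat pituitary cells (two TREs driving luciferase) were dosed with compound, then stimulated with 1 nM T3 (final) for 23.5 h at 37 C. ONE-Glo luminescence was the read-out, with CellTiter-Fluor fluorescence as the cytotoxicity counter-screen.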

The test system of experiment [9] is thyroid hormone receptor (rat, GH3 cells). Description: qHTS assay to identify small molecule agonists of the thyroid receptor (TR) signaling pathway (AID 743066; calls by dose curve).
Experiment [10] can be described thus: qHTS assay to identify small molecule antagonists of the estrogen receptor alpha (ER-alpha) signaling pathway - cell viability counter screen (AID 743074; calls by dose curve;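 also: HEK293 cells carrying ER-alpha-UAS-bla reporter stimulated with 17beta-estradiol; nearly all actives have a fitted effect of over 45% in size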).
For experiment [11], the target named is Estrogen receptor (Homo sapiens) (UniProt P03372). Description: qHTS assay to identify small molecule agonists of the estrogen receptor alpha (ER-alpha) signaling pathway (AID 743075; calls by dose curve;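 also: HEK293 GripTite cells with ER-alpha and UAS-driven beta-lactamase reporter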).
Experiment [12] has the same target. Description: qHTS assay to identify small molecule agonists of the estrogen receptor alpha (ER-alpha) signaling pathway using the BG1 cell line (AID 743079). Also: nearly all actives have a fitted effect of over 20% in size. Also: potency is read from the fitted curve at half-maximal effect.
Experiment [13] can be described thus: qHTS assay to identify small molecule antagonists of the estrogen receptor alpha (ER-alpha) signaling pathway using the BG1 cell line (AID 743080; calls by dose curve;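 also: BG1 cells stimulated with 17beta-estradiol alongside compound; series mostly up to about 70 µM; nearly all actives have a fitted effect of over 25% in size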). In outline: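 Luciferase inhibition measured with ONE-Glo after 30 min at RT in BG1Luc4E2 cells given test compounds and 17beta-estradiol for 21.5 h at 37 C; CellTiter-Fluor viability read in the same wells beforehand.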

A short description of experiment [14]: qHTS assay to identify small molecule antagonists of the estrogen receptor alpha (ER-alpha) signaling pathway using the BG1 cell line - cell viability counter screen (AID 743081).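 Also: compound given together with 17beta-estradiol as the ER stimulus; series mostly up to about 70 µM; nearly all actives have a fitted effect of over 45% in size.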
The target of the next experiment is Aromatase (Homo sapiens) (UniProt P11511). Description: qHTS assay to identify aromatase inhibitors (AID 743083). Also: series mostly up to about 70 µM; nearly all actives have a fitted effect of over 55% in size.
Experiment [15] deals with Estrogen receptor (Homo sapiens) (UniProt P03372). Description: qHTS assay to identify small molecule antagonists of the estrogen receptor alpha (ER-alpha) signaling pathway (AID 743069; active = well fitted curve in the direction sought with a large enough effect in the signal ratio in the repeat runs, not every such curve was filed as active; the % refers to the signal ratio). The method, boiled down: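 Reporter cells (ER-alpha-bla, HEK293 background) are conditioned overnight in stripped-serum medium (2% charcoal-stripped FBS). Compound and 17beta-estradiol exposure runs 18 hr at 37C, 5% CO2.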

Drawing on PubChem BioAssay (Tox21), this text covers outcome and Potency for ten compounds.

Records with an inconclusive call do not appear. Activity calls are given as the source filed them. Unless noted, calls follow the shape of the dose curve; as a rule, active = well fitted curve in the direction sought with a large enough effect in the repeat runs; inconclusive = weak or mixed curves; inactive = no such curve, though single readings can be large; an effect the other way counts as inactive or inconclusive.

Estrogen receptor (Homo sapiens), sequence (P03372 whole entry, looked up): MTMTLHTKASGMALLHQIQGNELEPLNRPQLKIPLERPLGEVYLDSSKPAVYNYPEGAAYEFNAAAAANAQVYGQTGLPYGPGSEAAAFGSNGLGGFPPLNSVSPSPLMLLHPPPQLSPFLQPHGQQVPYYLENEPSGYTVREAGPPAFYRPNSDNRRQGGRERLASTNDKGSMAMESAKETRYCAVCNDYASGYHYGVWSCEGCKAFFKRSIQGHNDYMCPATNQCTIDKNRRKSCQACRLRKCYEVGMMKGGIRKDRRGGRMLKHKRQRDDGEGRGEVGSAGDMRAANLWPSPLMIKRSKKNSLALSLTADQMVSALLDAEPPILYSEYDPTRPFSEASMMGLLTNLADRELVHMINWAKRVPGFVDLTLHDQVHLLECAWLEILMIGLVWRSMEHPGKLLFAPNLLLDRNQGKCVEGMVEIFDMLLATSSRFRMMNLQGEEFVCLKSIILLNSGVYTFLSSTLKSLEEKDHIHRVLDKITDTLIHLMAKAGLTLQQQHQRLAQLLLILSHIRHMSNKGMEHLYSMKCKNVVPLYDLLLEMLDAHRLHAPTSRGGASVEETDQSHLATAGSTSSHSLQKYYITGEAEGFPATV
Aromatase (Homo sapiens), sequence (P11511 whole entry, looked up): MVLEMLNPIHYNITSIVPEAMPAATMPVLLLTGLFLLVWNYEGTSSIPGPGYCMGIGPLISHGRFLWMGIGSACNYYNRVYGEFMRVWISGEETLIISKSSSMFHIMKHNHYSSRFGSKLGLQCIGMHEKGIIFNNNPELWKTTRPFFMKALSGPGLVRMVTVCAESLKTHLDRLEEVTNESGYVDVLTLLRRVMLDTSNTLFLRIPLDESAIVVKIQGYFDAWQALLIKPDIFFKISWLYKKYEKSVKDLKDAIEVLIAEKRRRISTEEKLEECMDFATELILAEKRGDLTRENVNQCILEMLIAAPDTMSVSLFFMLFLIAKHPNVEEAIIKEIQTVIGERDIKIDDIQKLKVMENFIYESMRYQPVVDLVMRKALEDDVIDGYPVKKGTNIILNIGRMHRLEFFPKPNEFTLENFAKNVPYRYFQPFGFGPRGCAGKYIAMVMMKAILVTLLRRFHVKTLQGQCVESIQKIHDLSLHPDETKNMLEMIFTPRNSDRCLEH

Regarding `CO[C@@]1(NC(=O)Cc2cccs2)C(=O)N2C(C(=O)O)=C(COC(N)=O)CS[C@@H]21`, the outcome (in [1]; in experiment [5]; in experiment [9]; in experiment [10]; in experiment [13]; in the experiment with Aromatase (Homo sapiens)) was inactive. The Potency result in experiment [2], in experiment [3], in experiment [4], in [6], in [7] and in experiment [8] was “inactive” each time. Further, the Potency result in experiment [11], in [12] and in experiment [14] was “inactive” each time.

Turning to `CCc1occc(=O)c1O`, the compound was called inactive (in experiment [1]; in experiment [5]; in experiment [9]; in [10]; in [13]; in the experiment with Aromatase (Homo sapiens)). For the same compound, the Potency entry in experiment [2], in [3], in [4], in experiment [6], in experiment [7] and in experiment [8] was “inactive” throughout. Besides, the Potency entry in experiment [11], in experiment [12] and in experiment [14] was “inactive” throughout.

`O=C(O)[C@H](O)c1ccccc1`: the call (in experiment [1]; in experiment [5]; in [9]; in experiment [10]; in [13]; with Aromatase (Homo sapiens)) was inactive. For the same compound, the Potency entry in [2], in experiment [3], in experiment [4], in [6], in experiment [7] and in [8] was “inactive” in each case. In addition, the Potency result in [11] and in [14] was “inactive” in each case.

With `CCCSSCCC`, the compound was called inactive (in [1]; in experiment [5]; in experiment [9]; in experiment [10]; in experiment [13]; in the experiment with Aromatase (Homo sapiens)). Further, the Potency entry in experiment [2], in [3], in experiment [4], in experiment [6], in experiment [7] and in [8] was “inactive” in each case. The Potency entry in [11], in [12] and in experiment [14] was “inactive” throughout.

For the compound `CC/C(C)=N\O[Si](C)(O/N=C(\C)CC)O/N=C(\C)CC`, the compound was called inactive (in experiment [1]; in [5]; in experiment [9]; in experiment [10]; in experiment [13]; with Aromatase (Homo sapiens)). Besides, the Potency entry in experiment [2], in experiment [3], in [4], in [6], in experiment [7] and in experiment [8] was “inactive” in each case. Besides, the Potency result in experiment [11], in [12] and in experiment [14] was “inactive” throughout.

Consider `CCCCCc1cccc(=O)o1`, for which the result in experiment [1], in experiment [5], in [9], in [15], in experiment [10] and in experiment [13] was inactive. In the experiment with Aromatase (Homo sapiens), the compound was called inactive. In addition, the Potency entry in [2], in experiment [3], in experiment [4], in [6], in [7] and in experiment [8] was “inactive” throughout. Also, the Potency entry in experiment [11], in experiment [12] and in experiment [14] was “inactive” in each case.

`CC(CO)(CO)CO`: the compound was called inactive (in experiment [1]; in experiment [5]; in experiment [9]; in experiment [10]; in [13]; with Aromatase (Homo sapiens)). The Potency entry in [2], in experiment [3], in experiment [4], in experiment [6], in [7] and in [8] was “inactive” each time. For the same compound, the Potency entry in [11] and in [14] was “inactive” each time.

For the compound `CCCCCCCCCCOC(C)=O`, the outcome (in [1]; in experiment [5]; in experiment [9]; in experiment [10]; in [13]; with Aromatase (Homo sapiens)) was inactive. The Potency entry in experiment [2], in experiment [3], in experiment [4], in experiment [6], in experiment [7] and in experiment [8] was “inactive” each time. Besides, the Potency entry in experiment [11] and in experiment [14] was “inactive” throughout. In experiment [12], the Potency was 61.1 µM (active).

Regarding `Cc1cc(-c2ccccc2)nnc1NCCN1CCOCC1`, the outcome in [1], in experiment [5], in experiment [9], in experiment [15], in [10] and in experiment [13] was inactive. Also, the compound was classed as inactive with Aromatase (Homo sapiens). Besides, the Potency entry in [2], in experiment [3], in [4], in experiment [6], in experiment [7] and in experiment [8] was “inactive” throughout. For the same compound, the Potency entry in [11] and in [14] was “inactive” in each case.

Turning to `CCCCOCCOC(=O)COc1ccc(Cl)cc1Cl`, the compound was called inactive in [1], in experiment [5], in experiment [9], in [15], in experiment [10] and in [13]. Further, the outcome with Aromatase (Homo sapiens) was inactive. Also, the Potency entry in experiment [2], in experiment [3], in experiment [4], in experiment [6], in experiment [7] and in experiment [8] was “inactive” each time. Moreover, the Potency result in [11] and in experiment [14] was “inactive” in each case.
